Source: PubChem BioAssay (Tox21)
Values joined by “and” are separate entries in the source; they are usually repeats but may differ in a detail not shown here. Equal values may be shown once. Records with an inconclusive call do not appear. The source holds several records for some structures; these can differ, active in one and inactive in another. Active and inactive are the calls of the source. Unless noted, the call rests on the fitted dose curve; in most records, active means well fitted curve in the direction sought with a large enough effect in the repeat runs; inconclusive means weak or mixed curves; inactive means no such curve, though single readings can be large; an effect the other way counts as inactive or inconclusive.

Tests used:
[1] = qHTS assay to identify small molecule agonists of the vitamin D receptor (VDR) signaling pathway - cell viability counter screen (AID 743224); further: nearly all actives have a fitted effect of over 50% in size; further: potency means the concentration at half of the fitted maximal effect
Procedure, shortened: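 Compounds were pin-transferred onto VDR-bla cells plated 4 h earlier; following 16 h incubation at 37C, cell viability was quantified by CellTiter-Glo luminescence after 30 min at room temperature.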

[2] = qHTS assay to identify small molecule antagonists of the vitamin D receptor (VDR) signaling pathway - cell viability counter screen (AID 743225); further: nearly all actives have a fitted effect of over 50% in size
Procedure, shortened: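 Luminescent cell viability (CellTiter-Glo) in VDR-bla HEK 293T cells after 16 h compound exposure at 37C in the presence of 3 nM final 1-alpha,25-dihydroxy vitamin D3.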

[3] = qHTS assay to identify small molecule agonists of the NFkB signaling pathway (AID 1159509; active means well fitted curve in the direction sought with a large enough effect in the signal ratio in the repeat runs, not every such curve was filed as active; the % refers to the signal ratio; further: series mostly up to about 61 µM)
Procedure, shortened: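 Agonist activity was read as beta-lactamase-driven FRET change (460 and 530 nm emission, 405 nm excitation) following 1.5 hr substrate loading at room temperature. Beforehand, ME-180 NFkB-bla reporter cells were treated with compounds for 5 hr at 37 C.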

[4] = qHTS assay to identify small molecule agonists of the NFkB signaling pathway - cell viability counter screen (AID 1159515; calls by dose curve; further: series mostly up to about 61 µM; nearly all actives have a fitted effect of over 55% in size)
Procedure, shortened: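 Parallel cytotoxicity counter screen in ME-180 cells carrying an NFkB-response-element beta-lactamase reporter, 2,000 cells/well. Compound exposure lasted 5 hr at 37 C, 5% CO2. Cell viability was quantified by CellTiter-Glo luminescence.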

[5] = qHTS assay to identify small molecule agonists of the endoplasmic reticulum stress response signaling pathway (AID 1159516; active means well fitted activation curve with a large enough effect in the signal ratio in the repeat runs, not every such curve was filed as active; the % refers to the signal ratio)
Procedure, shortened: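 Using a HeLa line with an ESRE-driven beta-lactamase gene, agonist activity was measured by FRET substrate fluorescence (460 and 530 nm emission) after cells were treated with compounds for 5 hr at 37 C and 5% CO2.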

[6] = qHTS assay to identify small molecule antagonists of the retinoid-related orphan receptor gamma (ROR-gamma) signaling pathway - cell viability counter screen (AID 1159520); further: nearly all actives have a fitted effect of over 50% in size
Procedure, shortened: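 Tet-on ROR gamma CHO cells (1,000/well) were plated 4 hr, given compounds in DMSO for 2 hr at 37 C, then induced with 1 uM final doxycycline for 16 hr. Viability was read as ATP by CellTiter-Glo luminescence after 30 min.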

[7] = biological target: Nuclear receptor ROR-gamma (Homo sapiens) (UniProt P51449); experiment: qHTS assay to identify small molecule antagonists of the retinoid-related orphan receptor gamma (ROR-gamma) signaling pathway (AID 1159521;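 further: CHO cells with doxycycline inducible ROR-gamma driving an RORE luciferase reporter; top concentration of the series differs between compounds; nearly all actives have a fitted effect of over 50% in size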)
Procedure, shortened: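 CHO cells expressing RORγ under a TET-on promoter, luciferase under RORE control. Dox 1 uM final, 16 h; compounds added 2 h prior. Luminescence decrease measured.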

[8] = qHTS assay to identify small molecule agonists of the AP-1 signaling pathway - cell viability counter screen (AID 1159525; calls by dose curve; further: nearly all actives have a fitted effect of over 55% in size)
Procedure, shortened: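 Each titration point was normalised to DMSO and tetra n-octyl ammonium bromide controls. The read was Cell Titer Glo luminescence after 30 min at RT, following 5 h compound exposure of ME-180 AP-1-bla cells at 37 °C.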

[9] = qHTS assay to identify small molecule agonists of the AP-1 signaling pathway (AID 1159526; calls by dose curve; further: potency means the concentration at half of the fitted maximal effect)
[10] = biological target: Retinoic acid receptor RXR-alpha (Homo sapiens) (UniProt P19793); experiment: qHTS assay to identify small molecule agonists of the RXR signaling pathway (AID 1159527; calls by dose curve; further: nearly all actives have a fitted effect of over 35% in size)
Chain of Retinoic acid receptor RXR-alpha (Homo sapiens) (P19793 whole entry, looked up): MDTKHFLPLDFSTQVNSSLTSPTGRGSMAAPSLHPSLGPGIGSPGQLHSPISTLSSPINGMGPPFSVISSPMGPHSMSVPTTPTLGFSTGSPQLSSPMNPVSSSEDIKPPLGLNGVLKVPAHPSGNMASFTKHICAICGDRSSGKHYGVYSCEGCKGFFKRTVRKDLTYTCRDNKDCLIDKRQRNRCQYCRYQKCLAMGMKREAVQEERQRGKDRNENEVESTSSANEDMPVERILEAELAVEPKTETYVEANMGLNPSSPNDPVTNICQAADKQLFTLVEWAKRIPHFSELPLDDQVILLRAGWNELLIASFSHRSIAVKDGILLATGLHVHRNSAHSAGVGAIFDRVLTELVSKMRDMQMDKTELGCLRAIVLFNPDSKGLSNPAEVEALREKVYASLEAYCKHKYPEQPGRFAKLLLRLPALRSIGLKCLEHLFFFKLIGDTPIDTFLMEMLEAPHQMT
Procedure, shortened: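 Beta-lactamase reporter assay, agonist format. Engineered HEK 293T line, charcoal-stripped FBS at 2%, overnight (16 hr) exposure, fluorescence at 460 and 530 nm after 405 nm excitation.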

[11] = qHTS assay to identify small molecule agonists of the RXR signaling pathway - cell viability counter screen (AID 1159529)
Procedure, shortened: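 Same-well viability check after the LiveBLAzer FRET read: CellTiter-Glo added, luminescence measured after 30 min at room temperature. Reporter HEK 293T cells had been treated with compounds for 16 hr following a 5 hr preincubation.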

[12] = qHTS assay to identify small molecule antagonists of the retinoid acid receptor (RAR) signaling pathway - cell viability counter screen (AID 1159551); further: nearly all actives have a fitted effect of over 35% in size
Procedure, shortened: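 ATP-based viability, C3RL4 cells, 6 h at 37 C with 1 uM final retinol co-added after compound; luminescence read 30 min post CellTiter-Glo, RT.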

[13] = qHTS assay to identify small molecule antagonists of the retinoic acid receptor (RAR) signaling pathway (AID 1159552; further: nearly all actives have a fitted effect of over 50% in size)
Procedure, shortened: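 Readout: luciferase luminescence, 30 min post-reagent at RT. Setup: C3RL4 RARE reporter cells, compounds plus retinol 1 uM final, 6 hr incubation at 37 C and 5% CO2.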

[14] = qHTS assay to identify small molecule agonists of the retinoic acid receptor (RAR) signaling pathway (AID 1159553)
Procedure, shortened: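 Quantitative high-throughput format: the Tox21 10K library was tested on C3RL4 RARE-luciferase cells for 6 hr at 37 C and 5% CO2, with luminescence measured after a 30 min room-temperature reagent step.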

[15] = qHTS assay to identify small molecule antagonists of the estrogen related receptor (ERR) signaling pathway - cell viability counter screen (AID 1224818);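 further: series mostly up to about 46 µM; viability measured after 17.5 h of compound exposure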
Procedure, shortened: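 Quantitative high-throughput viability counter screen in ERR cells. Compounds (DMSO) incubated 17.5 h at 37 C; read-out was CellTiter-Fluor fluorescence.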

[16] = qHTS assay to identify small molecule antagonists of the estrogen related receptor signaling pathway with the pleiotropic PPARgamma coactivator (PGC) cell viability counter screen (AID 1224822; further: series mostly up to about 46 µM)
Procedure, shortened: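 Cytotoxicity in the PGC/ERR cell line is assessed with CellTiter-Fluor, read as fluorescence intensity 30 min after reagent addition, following 17.5 h compound treatment at 37 C.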

Measured: Potency

O=C(O)C1C(C(=O)O)C2(Cl)C(Cl)=C(Cl)C1(Cl)C2(Cl)Cl (stereo unspecified)
not listed: [13] | [14] | [15] | [16]
inactive: all other assays above

CN(C)C(=O)Cl
not listed: [11] | [15] | [16]
inactive: all other assays above

O=[N+]([O-])c1ccc(Cl)cc1
not listed: [11] | [13] | [14] | [15] | [16]
inactive: all other assays above

Sc1ccccc1
49.7 µM (active) and inactive: [9]
not listed: [10] | [11] | [13] | [14] | [15] | [16]
inactive: all other assays above

O=[N+]([O-])c1cc([As](=O)(O)O)ccc1O
not listed: [1] | [15] | [16]
inactive: all other assays above

Nc1nc(N)nc(NC2CC2)n1
inactive and 43.6 µM (active): [1]
not listed: [11] | [15] | [16]
inactive: all other assays above

CNC(=O)O/N=C/C(C)(C)SC
not listed: [1] | [15] | [16]
inactive: all other assays above

Nc1cccc(Cl)c1
not listed: [13] | [14] | [15] | [16]
inactive: all other assays above

Clc1cnc(Oc2ccc(Oc3ncc(Cl)cc3Cl)cc2)c(Cl)c1
not listed: [1] | [11]
inactive: all other assays above
